Efflux pump mplx: blocks antifungal efflux pumps in multiplex yeast assay | AID 485275 | actives 0.44% (n = 330,000) | inhibition, % at 10 µM | S. cerevisiae Candida pump triplex, Nile Red efflux;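 active means plate passing quality check with inhibition over a set limit, or well fluorescence over plate mean plus 4 SD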;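 further: Nile Red retained in pooled yeast measured as flow cytometry median fluorescence; 0% = buffer negative control and 100% = Enniatin B positive control; higher means more Nile Red kept so more efflux inhibition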
SKN-1 inh: inhibitors of C. elegans SKN-1. C. elegans VP596 Pgst-4::GFP/RFP ratio, acrylamide-induced, 24 h. inhibition, % at 21.8 µM. actives 0.49% (n = 360,000). AID 624304;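 active means interference check ratio from 0.5 to 1.5 plus GFP to RFP signal ratio inhibition reaching or exceeding a fixed threshold, cut at about 30% in these data, passing the limit was not always enough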
Mot1-301 SUMO: inhibitors of SUMOylation pathway: yeast Mot1-301 growth rescue; S. cerevisiae Mot1-301 growth rescue, ATP luminescence, 38.5C; percent above DMSO median, 100 means doubled; growth rescue, % at 18.8 µM; actives 1% (n = 320,000); AID 2716;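 active means every valid replicate shows activation above 250% relative to neutral control wells; inactive means the rest, any valid replicate at or below 250%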;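 further: OY570 slx delta 5 strain wells were the positive control but not used for scaling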
HGIII-sPLA2 inh: Inhibits HGIII-sPLA2 liposome hydrolysis, primary screen; QFRET BODIPY PC-A2 liposome hydrolysis, fluorescence; inhibition, % at 12.2 µM; actives 0.56% (n = 370,000); AID 743126;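 active means inhibition above mean plus 3 SD of compounds lying within the high and low control bounds, cut at about 19% in these data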;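 further: 0% = median of test compound wells and 100% = no enzyme DMSO wells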
Target sequence (Q9NZ20 whole entry, looked up): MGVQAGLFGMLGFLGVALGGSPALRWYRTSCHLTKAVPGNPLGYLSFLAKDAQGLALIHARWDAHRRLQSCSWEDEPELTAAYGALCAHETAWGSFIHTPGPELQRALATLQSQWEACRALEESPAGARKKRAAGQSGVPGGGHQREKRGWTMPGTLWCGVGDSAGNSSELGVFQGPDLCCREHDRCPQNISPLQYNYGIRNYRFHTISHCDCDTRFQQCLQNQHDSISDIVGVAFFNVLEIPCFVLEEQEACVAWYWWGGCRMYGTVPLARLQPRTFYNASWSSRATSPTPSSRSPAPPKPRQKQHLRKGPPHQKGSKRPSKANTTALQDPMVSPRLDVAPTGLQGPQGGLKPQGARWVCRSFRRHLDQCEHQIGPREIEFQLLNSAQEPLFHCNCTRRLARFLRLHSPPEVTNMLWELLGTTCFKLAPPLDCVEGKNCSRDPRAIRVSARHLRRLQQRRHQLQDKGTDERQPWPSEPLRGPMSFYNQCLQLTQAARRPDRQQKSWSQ
sPLA2 confirm: human GIII-sPLA2 inhibition, confirmation; recombinant hGIII-sPLA2, BODIPY PC-A2 QFRET fluorescence; actives 34% (n = 2,000); shares compounds with HGIII-sPLA2 inh; inhibition, % at 12.2 µM; AID 743280;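 active means mean inhibition across triplicates above the hit cutoff set in the earlier primary screen, cut at about 19% in these data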;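 further: 0% = enzyme with DMSO and 100% = DMSO wells lacking enzyme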
BODIPY interf: 535nm fluorescence interference, HGIII-sPLA2 counter-screen | actives 8.5% (n = 2,000) | shares compounds with HGIII-sPLA2 inh | BODIPY FL product fluorescence interference, QFRET | inhibition, % at 12.2 µM | AID 743282;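 active means average inhibition above the solvent-only control mean plus 3 SD, cut at about 6% in these data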;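 further: 0% = DMSO with substrate plus product and 100% = DMSO with substrate alone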
BODIPY interf DR: 535nm optical interference dose response, HGIII-sPLA2 counter-screen. shares compounds with HGIII-sPLA2 inh. BODIPY FL product fluorescence interference, cell-free. IC50, µM. 240 tested, under 10 active. AID 743455;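 active means IC50 at or below 10 µM; inactive means IC50 above 10 µM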
* hit, by the source's call. An excerpt weighted towards active compounds, which were near 2.2% of everything screened.

`O=C(/C=C/c1ccco1)NC(=S)NNC(=O)c1ccco1` gave Efflux pump mplx -0.2, SKN-1 inh -13.5, Mot1-301 SUMO -3.9, HGIII-sPLA2 inh 30.6*, sPLA2 confirm 16.0 and BODIPY interf 4.2.
For Cc1cccc(NCC(=O)NNC(=S)Nc2ccccc2)c1 the results were Efflux pump mplx -0.1, SKN-1 inh 3.3, Mot1-301 SUMO -17.0, HGIII-sPLA2 inh 23.1*, sPLA2 confirm 14.7 and BODIPY interf 0.3.
For O=C(N/N=C/c1ccc(O)c(O)c1O)/C(=C/c1ccc([N+](=O)[O-])cc1)NC(=O)c1ccccc1 the results were Efflux pump mplx -0.1, SKN-1 inh 5.6, Mot1-301 SUMO -11.9, HGIII-sPLA2 inh 24.6*, sPLA2 confirm 28.7* and BODIPY interf 6.1*.
Screening CCOC(=O)c1cc2sccc2n1Cc1ccccc1 returned Efflux pump mplx 0.2, SKN-1 inh 23.9, Mot1-301 SUMO -9.4 and HGIII-sPLA2 inh -2.8.
For COc1ccc(C)cc1NC(=O)CCCN1C(=S)NC(C)(C)CC1C (configuration not stated) the results were Efflux pump mplx 0.4, SKN-1 inh -3.0, Mot1-301 SUMO -0.8, HGIII-sPLA2 inh 23.6*, sPLA2 confirm 8.7 and BODIPY interf -3.3.
Screening CC(NC(=O)CN1CCOCC1)c1ccc(F)cc1 (configuration not stated) returned Efflux pump mplx -0.1, SKN-1 inh 4.2, Mot1-301 SUMO -27.6, HGIII-sPLA2 inh 20.6*, sPLA2 confirm -5.1 and BODIPY interf -5.0.
Oc1ccccc1C1=NCCNC(C(F)(F)F)=C1 was read as Efflux pump mplx -0.1, SKN-1 inh 3.4, Mot1-301 SUMO 199.8 and HGIII-sPLA2 inh 2.6.
Screening COc1cccc(CC(=O)N(Cc2ccccc2)c2ccccc2C(=O)Nc2cc(OC)ccc2OC)c1 returned HGIII-sPLA2 inh -10.4.
`Nc1cccc(Nc2nc(OC(C(F)(F)F)C(F)(F)F)nc(OC(C(F)(F)F)C(F)(F)F)n2)c1` gave Efflux pump mplx 0.1, SKN-1 inh 4.6, Mot1-301 SUMO 241.8, HGIII-sPLA2 inh 28.2*, sPLA2 confirm 31.4*, BODIPY interf -3.1 and BODIPY interf DR >122.
FC(F)(F)c1cccc(CC2CN(Cc3ccccc3)Cc3ccccc3N2c2cc(Cl)cc(Cl)c2)c1 (configuration not stated) was read as SKN-1 inh -0.6, HGIII-sPLA2 inh 27.0*, sPLA2 confirm -4.0 and BODIPY interf 3.2.
For CC(=N\NC(=O)c1ccc([N+](=O)[O-])cc1)/C(=N/O)C(=O)Nc1ccccc1 the results were Efflux pump mplx 0.2, SKN-1 inh 9.5, Mot1-301 SUMO 7.2 and HGIII-sPLA2 inh -10.7.
For CCc1ccc(CN2CCN(S(=O)(=O)Cc3ccccc3)CC2)cc1 the results were Efflux pump mplx 0.0, SKN-1 inh 6.2, Mot1-301 SUMO 8.5 and HGIII-sPLA2 inh 2.2.
For O=C(NNC(=S)NC(=O)c1ccccc1[N+](=O)[O-])c1ccccc1 the results were Efflux pump mplx 0.1, SKN-1 inh 18.2, Mot1-301 SUMO -13.5, HGIII-sPLA2 inh 19.5*, sPLA2 confirm 23.9* and BODIPY interf -2.6.
COCCCNC(=O)CN(Cc1ccc(Cl)cc1)S(C)(=O)=O was read as Efflux pump mplx -0.1, SKN-1 inh 4.6, Mot1-301 SUMO -2.1, HGIII-sPLA2 inh 20.6*, sPLA2 confirm 5.6 and BODIPY interf -6.8.
COc1cccc(CNC(=O)[C@H]2CCCN2)c1 was read as HGIII-sPLA2 inh 12.5.
For O=C(NC(=S)Nc1ccc(CN2CCOCC2)cc1)c1cccc([N+](=O)[O-])c1 the results were Efflux pump mplx 0.2, SKN-1 inh -4.3, Mot1-301 SUMO 12.9, HGIII-sPLA2 inh 19.3*, sPLA2 confirm 3.3 and BODIPY interf -5.7.
For CCOc1ccccc1NC(=O)CCCN1C(=S)NC(C)(C)CC1C (configuration not stated) the results were Efflux pump mplx 0.1, SKN-1 inh 0.8, Mot1-301 SUMO 5.5, HGIII-sPLA2 inh 21.5*, sPLA2 confirm 19.9* and BODIPY interf -9.3.
For COc1ccc(-c2c(C#N)c(SCC(N)=O)nc3c2CCCC3)cc1 the results were Efflux pump mplx 0.0, SKN-1 inh 2.6, Mot1-301 SUMO 1.8, HGIII-sPLA2 inh 19.8*, sPLA2 confirm 19.6* and BODIPY interf -6.8.
Screening CC1C(=O)N(Cc2cn(CCC3OCCCO3)nn2)CCS(=O)(=O)N1Cc1ccc(-c2ccc(Cl)cc2)cc1 (configuration not stated) returned SKN-1 inh 16.8 and HGIII-sPLA2 inh -29.9.
For CCCC[n+]1ccn(-c2nc3ccccc3nc2[N-]S(=O)(=O)c2ccc(Br)cc2)c1 the results were Efflux pump mplx -0.1, SKN-1 inh 9.0, Mot1-301 SUMO -14.3, HGIII-sPLA2 inh 20.8*, sPLA2 confirm 0.4 and BODIPY interf -12.4.
For O=C(Nc1nc(-c2ccccn2)cs1)c1cc(Cl)ccc1[N+](=O)[O-] the results were Efflux pump mplx 0.1, SKN-1 inh 3.0, Mot1-301 SUMO 7.7 and HGIII-sPLA2 inh 9.4.
Screening CN(C)C(CNC(=O)c1cc(S(=O)(=O)N(C)c2ccccc2)ccc1Cl)c1ccccc1 (configuration not stated) returned Efflux pump mplx 0.0, SKN-1 inh -5.5 and HGIII-sPLA2 inh -9.7.
Screening Cc1ccccc1CN1C(=O)CN(S(C)(=O)=O)CC1(C)C(=O)NC(C)C (configuration not stated) returned SKN-1 inh -13.3 and HGIII-sPLA2 inh -0.7.
COc1ccccc1NC(=S)N1CCC(c2nc3cc(C)c(C)cc3[nH]2)CC1 was read as Efflux pump mplx -0.2, SKN-1 inh 4.4, Mot1-301 SUMO -21.3, HGIII-sPLA2 inh 21.3*, sPLA2 confirm 13.3 and BODIPY interf -12.2.
For Cc1ccccc1OCC(=O)NNC(=S)NC(=O)c1ccccc1[N+](=O)[O-] the results were Efflux pump mplx -0.1, SKN-1 inh 4.1, Mot1-301 SUMO -0.1, HGIII-sPLA2 inh 23.2*, sPLA2 confirm 28.3*, BODIPY interf -4.1 and BODIPY interf DR >122.
CCCC(C(=O)NCC1CCCO1)N(C(=O)CNS(=O)(=O)c1ccccc1)c1ccc(F)cc1 (configuration not stated) was read as Efflux pump mplx 0.0, SKN-1 inh -27.9, Mot1-301 SUMO -3.2 and HGIII-sPLA2 inh -2.5.
Screening CC1(C(=O)NS(=O)(=O)C2CC2)CCN(C(=O)c2c(F)cccc2F)C1 (configuration not stated) returned SKN-1 inh 5.7, HGIII-sPLA2 inh 19.6*, sPLA2 confirm 3.3 and BODIPY interf 1.6.
Cc1cc(C)c(-c2c(O)c3c(n(C)c2=O)CC(C)(C)CC3=O)c(C)c1 was read as Efflux pump mplx -0.4, SKN-1 inh 2.0, Mot1-301 SUMO 32.6, HGIII-sPLA2 inh 21.4*, sPLA2 confirm -4.0 and BODIPY interf -1.7.
O=C(COc1ccccc1O)NCCN1CCOCC1 was read as Efflux pump mplx 0.1, SKN-1 inh -7.9, Mot1-301 SUMO 455.3, HGIII-sPLA2 inh 19.7*, sPLA2 confirm 11.6 and BODIPY interf -2.2.
COc1ccc(CNC(=O)CN(Cc2ccco2)C(=O)CNS(=O)(=O)c2ccccc2)cc1 was read as Efflux pump mplx 0.2, SKN-1 inh -0.7, Mot1-301 SUMO 559.2 and HGIII-sPLA2 inh -5.2.

Source: PubChem (several laboratories)
